# Experimental data as given in paper PMC5540273 (PLoS ONE, 2017).
# Where two headings read alike, the source gives them in different places.
# Legend:
# [1] = test system: CSNK1G1; conditions: concentration: 1 μM, replicates: in singlicate; n = 1
# [2] = test system: CSNK1G2; conditions: concentration: 1 μM, replicates: in singlicate; n = 1
# [3] = test system: CSNK1G3; conditions: concentration: 1 μM, replicates: in singlicate; n = 1
# [4] = test system: CSNK2A1; conditions: n = 1
# [5] = test system: CSNK2A2; conditions: n = 1
# [6] = test system: T1, CTK; conditions: concentration: 1 μM, replicates: in singlicate; n = 1
# T1 construct: gene MATK
# [7] = test system: DAPK1; conditions: concentration: 1 μM, replicates: in singlicate; n = 1
# [8] = test system: DAPK2; conditions: concentration: 1 μM, replicates: in singlicate; n = 1
# [9] = test system: DAPK3; conditions: concentration: 1 μM, replicates: in singlicate; n = 1
# [10] = test system: T2, DCAMKL1; conditions: concentration: 1 μM, replicates: in singlicate; n = 1
# T2 construct: gene DCLK1
# [11] = test system: T3, DCAMKL2; conditions: concentration: 1 μM, replicates: in singlicate; n = 1
# T3 construct: gene DCLK2
# [12] = test system: T4, DCAMKL3; conditions: concentration: 1 μM, replicates: in singlicate; n = 1
# T4 construct: gene DCLK3
# [13] = test system: DDR1; conditions: concentration: 1 μM, replicates: in singlicate; n = 1
# [14] = test system: DDR2; conditions: concentration: 1 μM, replicates: in singlicate; n = 1
# [15] = test system: T5, DLK; conditions: concentration: 1 μM, replicates: in singlicate; n = 1
# T5 construct: gene MAP3K12
# [16] = test system: T6, DMPK2; conditions: concentration: 1 μM, replicates: in singlicate; n = 1
# T6 construct: gene CDC42BPG
# [17] = test system: DMPK; conditions: concentration: 1 μM, replicates: in singlicate; n = 1
# [18] = test system: T7, DRAK1; conditions: concentration: 1 μM, replicates: in singlicate; n = 1
# T7 construct: gene STK17A
# [19] = test system: T8, DRAK2; conditions: concentration: 1 μM, replicates: in singlicate; n = 1
# T8 construct: gene STK17B
# [20] = test system: DYRK1A; conditions: concentration: 1 μM, replicates: in singlicate; n = 1
# [21] = concentration: 1 μM, replicates: in singlicate
# 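Note: KINOMEscan kinase panel screen.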
structure (smiles),measurement,setting,value
Cn1cc(-c2cnc(N)c3c(-c4ccc5c(c4)CCN5C(=O)Cc4ccccc4)csc23)cn1 [GSK2593074],%Inh,[1],21%
same,%Inh,[2],7%
same,%Inh,[3],22%
same,%Inh,[4]; 1 µM,0%
same,%Inh,[5]; 1 µM,1%
same,%Inh,[6],62%
same,%Inh,[7],38%
same,%Inh,[8],21%
same,%Inh,[9],7%
same,%Inh,[10],0%
same,%Inh,[11],0%
same,%Inh,[12],5%
same,%Inh,[13],97.7%
same,%Inh,[14],24%
same,%Inh,[15],0%
same,%Inh,[16],81%
same,%Inh,[17],0%
same,%Inh,[18],0%
same,%Inh,[19],9%
same,%Inh,[20],0%
CC(C)c1nc(-c2ccc(F)c(NS(=O)(=O)c3c(F)cccc3F)c2)c(-c2ccnc(Nc3ccc(N4CCOCC4)nc3)n2)s1 [GSK1804250],%Inh,[1],7%
same,%Inh,[2],4%
same,%Inh,[3],12%
same,%Inh,[4]; [21],10%
same,%Inh,[5]; [21],0%
same,%Inh,[6],30%
same,%Inh,[7],14%
same,%Inh,[8],5%
same,%Inh,[9],20%
same,%Inh,[10],12%
same,%Inh,[11],0%
same,%Inh,[12],30%
same,%Inh,[13],82%
same,%Inh,[14],56%
same,%Inh,[15],68%
same,%Inh,[16],26%
same,%Inh,[17],6%
same,%Inh,[18],15%
same,%Inh,[19],0%
same,%Inh,[20],7%
COC(=O)Nc1nc2ccc(Oc3ccc(NC(=O)Nc4cc(C(F)(F)F)ccc4F)cc3)cc2[nH]1.Cl [GW654607],%Inh,[1],0%
same,%Inh,[2],0%
same,%Inh,[3],24%
same,%Inh,[4]; [21],0%
same,%Inh,[5]; [21],2%
same,%Inh,[6],0%
same,%Inh,[7],2%
same,%Inh,[8],0%
same,%Inh,[9],11%
same,%Inh,[10],16%
same,%Inh,[11],0%
same,%Inh,[12],36%
same,%Inh,[13],100%
same,%Inh,[14],94.2%
same,%Inh,[15],13%
same,%Inh,[16],9%
same,%Inh,[17],0%
same,%Inh,[18],0%
same,%Inh,[19],1%
same,%Inh,[20],13%
COc1cc(Nc2nccc(N3CCC(NS(=O)(=O)c4ccc(NC(C)=O)cc4)CC3)n2)cc(OC)c1OC [GSK1379825],%Inh,[1],0%
same,%Inh,[2],0%
same,%Inh,[3],0%
same,%Inh,[4]; [21],8%
same,%Inh,[5]; [21],2%
same,%Inh,[6],0%
same,%Inh,[7],0%
same,%Inh,[8],0%
same,%Inh,[9],8%
same,%Inh,[10],0%
same,%Inh,[11],1%
same,%Inh,[12],0%
same,%Inh,[13],0%
same,%Inh,[14],14%
same,%Inh,[15],76%
same,%Inh,[16],83%
same,%Inh,[17],0%
same,%Inh,[18],0%
same,%Inh,[19],0%
same,%Inh,[20],25%
COc1ccc(C)c(Nc2ccnc(Nc3ccc(-c4cnc[nH]4)cc3)n2)c1.Cl [GW784041],%Inh,[1],15%
same,%Inh,[2],0%
same,%Inh,[3],8%
same,%Inh,[4]; [21],0%
same,%Inh,[5]; [21],5%
same,%Inh,[6],0%
same,%Inh,[7],7%
same,%Inh,[8],10%
same,%Inh,[9],6%
same,%Inh,[10],7%
same,%Inh,[11],3%
same,%Inh,[12],27%
same,%Inh,[13],52%
same,%Inh,[14],70%
same,%Inh,[15],10%
same,%Inh,[16],5%
same,%Inh,[17],0%
same,%Inh,[18],0%
same,%Inh,[19],0%
same,%Inh,[20],0%
Cc1ccccc1CC(=O)N1CCc2cc(-c3cn(C)c4ncnc(N)c34)ccc21 [GSK2603346],%Inh,[1],12%
same,%Inh,[2],5%
same,%Inh,[3],17%
same,%Inh,[4]; [21],30%
same,%Inh,[5]; [21],15%
same,%Inh,[6],14%
same,%Inh,[7],0%
same,%Inh,[8],0%
same,%Inh,[9],0%
same,%Inh,[10],0%
same,%Inh,[11],0%
same,%Inh,[12],0%
same,%Inh,[13],56%
same,%Inh,[14],13%
same,%Inh,[15],4%
same,%Inh,[16],74%
same,%Inh,[17],0%
same,%Inh,[18],0%
same,%Inh,[19],0%
same,%Inh,[20],17%
Cc1cccc(Nc2nc(NCCN)ncc2C(N)=O)c1 [GSK1292139],%Inh,[1],6%
same,%Inh,[2],0%
same,%Inh,[3],26%
same,%Inh,[4]; [21],34%
same,%Inh,[5]; [21],29%
same,%Inh,[6],0%
same,%Inh,[7],52%
same,%Inh,[8],25%
same,%Inh,[9],38%
same,%Inh,[10],16%
same,%Inh,[11],0%
same,%Inh,[12],0%
same,%Inh,[13],0%
same,%Inh,[14],20%
same,%Inh,[15],62%
same,%Inh,[16],60%
same,%Inh,[17],14%
same,%Inh,[18],58%
same,%Inh,[19],68%
same,%Inh,[20],2%
CCn1cnc2c(NCc3ccccc3)ncnc21 [SKF-96418],%Inh,[1],0%
same,%Inh,[2],0%
same,%Inh,[3],0%
same,%Inh,[4]; [21],0%
same,%Inh,[5]; [21],0%
same,%Inh,[6],34%
same,%Inh,[7],0%
same,%Inh,[8],0%
same,%Inh,[9],11%
same,%Inh,[10],33%
same,%Inh,[11],0%
same,%Inh,[12],0%
same,%Inh,[13],0%
same,%Inh,[14],38%
same,%Inh,[15],0%
same,%Inh,[16],1%
same,%Inh,[17],0%
same,%Inh,[18],0%
same,%Inh,[19],0%
same,%Inh,[20],0%
CC(C)c1nc(-c2cccc(NS(=O)(=O)c3c(F)cccc3F)c2)c(-c2ccnc(Nc3ccc(N4CCOCC4)nc3)n2)s1.Cl [GSK1723980],%Inh,[1],2%
same,%Inh,[2],0%
same,%Inh,[3],0%
same,%Inh,[4]; [21],2%
same,%Inh,[5]; [21],0%
same,%Inh,[6],37%
same,%Inh,[7],3%
same,%Inh,[8],0%
same,%Inh,[9],0%
same,%Inh,[10],11%
same,%Inh,[11],13%
same,%Inh,[12],10%
same,%Inh,[13],94.9%
same,%Inh,[14],42%
same,%Inh,[15],74%
same,%Inh,[16],11%
same,%Inh,[17],0%
same,%Inh,[18],0%
same,%Inh,[19],0%
same,%Inh,[20],39%
